Measured values from publication PMC5540273 (PLoS ONE, 2017).

Experiments:
Conditions in all cases: concentration: 1 μM, replicates: in singlicate; n = 1
[1] = tested on: AAK1
[2] = tested on: ABL1-nonphosphorylated
[3] = tested on: ABL1-phosphorylated
[4] = tested on: ABL2
[5] = tested on: ACVR1B
[6] = tested on: ACVR1
[7] = tested on: ACVR2A
[8] = tested on: ACVR2B
[9] = tested on: ACVRL1
[10] = tested on: T1, ADCK3
T1 construct: gene CABC1

[11] = tested on: ADCK4
[12] = tested on: AKT1
[13] = tested on: AKT2
[14] = tested on: AKT3
[15] = tested on: ALK
[16] = tested on: T2, AMPK-alpha1
T2 construct: gene PRKAA1

[17] = tested on: T3, AMPK-alpha2
T3 construct: gene PRKAA2

[18] = tested on: ANKK1
[19] = tested on: T4, ARK5
T4 construct: gene NUAK1

[20] = tested on: T5, ASK1
T5 construct: gene MAP3K5
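Also: KINOMEscan kinase panel screen.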

Cc1ccc(O)cc1Nc1ccnc2cc(-c3ccc(CN4CCCCC4)o3)ccc12 [GW557777]
%Inh [1]: 10%
%Inh [2]: 100%
%Inh [3]: 99.9%
%Inh [4]: 100%
%Inh [5]: 79%
%Inh [6]: 99.4%
%Inh [7]: 18%
%Inh [8]: 94.7%
%Inh [9]: 90.3%
%Inh [10]: 4%
%Inh [11]: 88%
%Inh [12]: 0%
%Inh [13]: 3%
%Inh [14]: 0%
%Inh [15]: 0%
%Inh [16]: 0%
%Inh [17]: 0%
%Inh [18]: 0%
%Inh [19]: 0%
%Inh [20]: 37%

CN(C)CCNS(=O)(=O)c1ccc(-c2ccnc3[nH]ccc23)cc1 [GSK977620]
%Inh [1]: 21%
%Inh [2]: 0%
%Inh [3]: 0%
%Inh [4]: 8%
%Inh [5]: 6%
%Inh [6]: 0%
%Inh [7]: 0%
%Inh [8]: 0%
%Inh [9]: 0%
%Inh [10]: 10%
%Inh [11]: 0%
%Inh [12]: 57%
%Inh [13]: 18%
%Inh [14]: 75%
%Inh [15]: 50%
%Inh [16]: 53%
%Inh [17]: 43%
%Inh [18]: 0%
%Inh [19]: 39%
%Inh [20]: 0%

Cc1cccc(Nc2nc(NCCN)ncc2C(N)=O)c1 [GSK1292139]
%Inh [1]: 78%
%Inh [2]: 5%
%Inh [3]: 28%
%Inh [4]: 0%
%Inh [5]: 0%
%Inh [6]: 0%
%Inh [7]: 0%
%Inh [8]: 0%
%Inh [9]: 0%
%Inh [10]: 5%
%Inh [11]: 42%
%Inh [12]: 0%
%Inh [13]: 0%
%Inh [14]: 0%
%Inh [15]: 46%
%Inh [16]: 0%
%Inh [17]: 0%
%Inh [18]: 94.9%
%Inh [19]: 64%
%Inh [20]: 0%

CN(c1ccc2c(c1)nc(NCc1ccccc1)n2C)c1ccnc(Nc2ccc(CS(C)(=O)=O)cc2)n1.Cl [GW811603]
%Inh [1]: 16%
%Inh [2]: 98.9%
%Inh [3]: 66%
%Inh [4]: 54%
%Inh [5]: 0%
%Inh [6]: 0%
%Inh [7]: 0%
%Inh [8]: 0%
%Inh [9]: 0%
%Inh [10]: 0%
%Inh [11]: 7%
%Inh [12]: 0%
%Inh [13]: 0%
%Inh [14]: 1%
%Inh [15]: 49%
%Inh [16]: 2%
%Inh [17]: 0%
%Inh [18]: 0%
%Inh [19]: 0%
%Inh [20]: 9%

COc1cc(Nc2nccc(N3CCC(NS(=O)(=O)c4ccc(NC(C)=O)cc4)CC3)n2)cc(OC)c1OC [GSK1379825]
%Inh [1]: 68%
%Inh [2]: 0%
%Inh [3]: 2%
%Inh [4]: 38%
%Inh [5]: 34%
%Inh [6]: 66%
%Inh [7]: 47%
%Inh [8]: 59%
%Inh [9]: 0%
%Inh [10]: 80%
%Inh [11]: 96.2%
%Inh [12]: 0%
%Inh [13]: 15%
%Inh [14]: 0%
%Inh [15]: 32%
%Inh [16]: 17%
%Inh [17]: 50%
%Inh [18]: 0%
%Inh [19]: 43%
%Inh [20]: 0%

CN(c1ccc(F)c(NC(=O)c2cccc(OC(C)(C)C#N)c2Cl)c1)c1ccc2nc(NC(=O)C3CC3)sc2n1
%Inh [1]: 2%
%Inh [2]: 99%
%Inh [3]: 92.6%
%Inh [4]: 89%
%Inh [5]: 0%
%Inh [6]: 0%
%Inh [7]: 0%
%Inh [8]: 0%
%Inh [9]: 0%
%Inh [10]: 0%
%Inh [11]: 0%
%Inh [12]: 2%
%Inh [13]: 4%
%Inh [14]: 0%
%Inh [15]: 46%
%Inh [16]: 0%
%Inh [17]: 0%
%Inh [18]: 0%
%Inh [19]: 0%
%Inh [20]: 0%

COC(=O)Nc1nc2cc(Oc3ccc(NC(=O)Nc4cccc(SC)c4)cc3)ccc2[nH]1.Cl [GW697999]
%Inh [1]: 0%
%Inh [2]: 91.4%
%Inh [3]: 90.1%
%Inh [4]: 76%
%Inh [5]: 0%
%Inh [6]: 0%
%Inh [7]: 0%
%Inh [8]: 0%
%Inh [9]: 0%
%Inh [10]: 0%
%Inh [11]: 48%
%Inh [12]: 0%
%Inh [13]: 0%
%Inh [14]: 0%
%Inh [15]: 25%
%Inh [16]: 5%
%Inh [17]: 0%
%Inh [18]: 10%
%Inh [19]: 0%
%Inh [20]: 2%

Cl.N#CCc1ccc(Nc2nccc(Nc3ccc(Oc4ccccc4)cc3)n2)cc1 [GW639905]
%Inh [1]: 7%
%Inh [2]: 0%
%Inh [3]: 9%
%Inh [4]: 13%
%Inh [5]: 0%
%Inh [6]: 26%
%Inh [7]: 100%
%Inh [8]: 0%
%Inh [9]: 0%
%Inh [10]: 6%
%Inh [11]: 72%
%Inh [12]: 0%
%Inh [13]: 4%
%Inh [14]: 0%
%Inh [15]: 40%
%Inh [16]: 0%
%Inh [17]: 0%
%Inh [18]: 98.9%
%Inh [19]: 0%
%Inh [20]: 0%

Cc1ccccc1CC(=O)N1CCc2cc(-c3cn(C)c4ncnc(N)c34)ccc21 [GSK2603346]
%Inh [1]: 3%
%Inh [2]: 50%
%Inh [3]: 25%
%Inh [4]: 29%
%Inh [5]: 0%
%Inh [6]: 0%
%Inh [7]: 0%
%Inh [8]: 65%
%Inh [9]: 11%
%Inh [10]: 3%
%Inh [11]: 3%
%Inh [12]: 0%
%Inh [13]: 4%
%Inh [14]: 0%
%Inh [15]: 20%
%Inh [16]: 18%
%Inh [17]: 23%
%Inh [18]: 0%
%Inh [19]: 42%
%Inh [20]: 30%

CCOc1nccc(-c2c(-c3ccc(F)cc3)ncn2C2CCNCC2)n1 [SB-249175]
%Inh [1]: 11%
%Inh [2]: 35%
%Inh [3]: 2%
%Inh [4]: 0%
%Inh [5]: 100%
%Inh [6]: 11%
%Inh [7]: 9%
%Inh [8]: 0%
%Inh [9]: 1%
%Inh [10]: 13%
%Inh [11]: 8%
%Inh [12]: 0%
%Inh [13]: 0%
%Inh [14]: 16%
%Inh [15]: 52%
%Inh [16]: 1%
%Inh [17]: 5%
%Inh [18]: 0%
%Inh [19]: 7%
%Inh [20]: 0%

Cl.Cl.NC(CNC(=O)c1cc(Br)c(-c2ccnc3[nH]ccc23)s1)c1ccccc1 (stereo not shown) [GSK1322949]
%Inh [1]: 82%
%Inh [2]: 21%
%Inh [3]: 10%
%Inh [4]: 25%
%Inh [5]: 0%
%Inh [6]: 38%
%Inh [7]: 0%
%Inh [8]: 10%
%Inh [9]: 0%
%Inh [10]: 40%
%Inh [11]: 76%
%Inh [12]: 66%
%Inh [13]: 15%
%Inh [14]: 88%
%Inh [15]: 59%
%Inh [16]: 73%
%Inh [17]: 46%
%Inh [18]: 38%
%Inh [19]: 0%
%Inh [20]: 0%
